# Assay outcomes deposited in PubChem BioAssay by several laboratories.
# Mac1 fbg enh: CD11b/CD18-fibrinogen binding enhancement | P05107+P11215 | K562 CD11b/CD18 adhesion to fibrinogen, ATPlite luminescence | activation, % at 10 µM | 93,000 tested, 0.07% active | AID 1499;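 active means 10 µM primary screen giving 50% or more activity, confirmed by 40% or more on retest at that dose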
# FAK blocker: FAK (human) kinase inhibition; 97,000 tested, 0.84% active; AID 727; inhibition, %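 (tested at 7 µM)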; Q05397; biochemical FAK kinase activity assay; in the data active means inhibition above about 19%;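 further: 0% = DMSO and 100% = reference compound high control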
# PTK2B oligo ant: Pyk2 (human) oligomerization antagonism | Q293 cells, Pyk2 FERM NanoBiT luminescence; hits give low values | Q14289 | z-score (the deposit names both 25 µM and 10 µM) | 99,000 tested, 0.83% active | AID 1347419;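 active means Z-score of -3 or lower, scaled per plate to the spread of control and sample wells; inactive means z-score above -3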;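 further: negative z-score means lost luminescence so less FERM oligomerization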
# CD11b adhes inh: inhibitors of human CD11b/CD18 binding to fibrinogen; P05107+P11215; K562 CD11b/CD18 adhesion to fibrinogen, ATPlite luminescence; Mn2+ added to activate the integrin; inhibition, % at 10 µM; 93,000 tested, 0.54% active; AID 1497;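 active means primary inhibition of 50% or more at 10 µM, then 40% or more on retest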
# An asterisk follows results filed as active; / = no result shown. An excerpt weighted towards active compounds, which were near 1.8% of everything screened.
SMILES,Mac1 fbg enh,FAK blocker,PTK2B oligo ant,CD11b adhes inh
CCn1ncc(Br)c1C(=O)Nc1ccccc1C(=O)OC,/,53*,0.46,/
COc1ccc(CCNC(=O)CSc2nc3ccccc3o2)cc1,-3,0,0.75,-8
CCOc1ccc(NC(=O)Cn2cc(C(=O)c3ccco3)c3ccccc32)cc1,-5,1,-1.6,-5
Cc1ccc(N2CCN(S(=O)(=O)c3ccc(F)c(C)c3)CC2)c(C)c1,1,0,-3.2*,31
CCCC1C(C(=O)OCC)=C(C)NC(C)=C1C(=O)OCC,0,0,-3.1*,-18
Cc1nn(-c2ccccc2)c(C)c1/C=N/NC(=O)c1cc(-c2ccccc2)n[nH]1,-5,2,-3*,21
CCc1ccc(/C=C/C(=O)C2C(=O)c3ccccc3C2=O)cc1,-11,2,-0.34,95*
COc1cccc(CNCCc2c[nH]c3ccccc23)c1OCc1ccccc1,1,/,/,60*
COc1ccc(N2CCN(CCCn3c(=S)[nH]c4ncccc4c3=O)CC2)cc1,3,0,0.4,62*
CS(=O)(=O)N(CC(=O)N1CCN(c2ccccc2)CC1)c1ccc(Cl)c(C(F)(F)F)c1,-4,0,1.1,-36
CCOc1ccccc1NC(=O)CCSc1nc2n[nH]c(C)c2c(=N)n1-c1ccccc1Cl,14,/,-1.3,-25
COc1ccc(NC(=O)Cn2c(=O)n(-c3ccc(OC)cc3OC)c(=O)c3c(C)c(C)sc32)cc1,0,/,/,-28
CCCCn1c(SCC(=O)NCc2ccco2)nc2c(sc3ccccc32)c1=O,12,2,-1.5,54*
COC(=O)C(NNc1ccccc1C)(NC(=O)c1ccc(F)cc1)C(F)(F)F (stereo not drawn),-8,1,0.82,-6
COc1ccc(N=Cc2cc3c(cc2O)OC(N)=C(C#N)C3c2ccccc2)cc1 (stereo not drawn),-1,/,/,37
O=S(=O)(NCc1ccncc1)c1ccc(Br)s1,-11,/,0.36,98*
CCNC(=O)CSc1nc2ccccc2c(=O)n1-c1cc(OC)ccc1OC,4,-1,0.89,8
COc1ccc(-c2nc3c(c(=O)[nH]c(=O)n3Cc3ccccc3)n2C)cc1,13,-3,-0.91,24
CCOC(=O)c1c(-c2cccs2)csc1NC(=O)CN(CC)CC,/,12,-3.6*,/
Cc1ccccc1OCCCCc1c(C)n[nH]c1C,-6,9,-1.7,90*
CC1=NOC(=O)/C1=C/c1ccc(-c2ccc(Cl)cc2)o1,-6,-5,-1.4,94*
CC1(C)Cc2c(sc3nn[nH]c(=O)c23)CO1,-3,1,0.1,-4
COc1ccc(-c2nn3c(-c4ccccc4)nnc3s2)cc1,5,1,-1.6,10
O=C(CS(=O)(=O)Cc1ccccc1)Nc1nc2ccccc2s1,1,5,-0.4,-46
Brc1ccc(C2C3=C(Nc4ncnn42)c2ccccc2OC3c2ccncc2)cc1 (stereo not drawn),-3,3,-3.8*,-2
SMILES,Mac1 fbg enh,FAK blocker,PTK2B oligo ant,CD11b adhes inh
N#Cc1c(N)nc(SCc2ccccn2)c(C#N)c1-c1cccs1,6,6,-3.8*,-18
CC1=CC(C)(C)N(S(=O)(=O)c2ccc(F)cc2)c2ccccc21,-1,0,-0.5,19
O=C(CN1C(=O)/C(=C\c2ccc(F)cc2)Oc2ccccc21)NCc1ccco1,20,/,/,-7
CC(C)NC(=O)NC(=O)COC(=O)c1ccccc1Oc1ccccc1,5,4,-0.91,14
CCOC(=O)c1c(C)[nH]c(O)c1C=Nc1ccc(Cl)cc1,/,14,1.3,/
Cc1cc(NCCCn2ccnc2)n2nc(C)c(-c3ccccc3)c2n1,-3,-1,-0.25,2
c1ccc(-c2ncc(CSc3nncn3-c3ccccc3)s2)cc1,-1,3,0.84,-10
N#C/C(=C/c1ccc(Sc2nc3ccccc3[nH]2)o1)c1cccc(F)c1,4,2,-3.2*,-20
O=C(N/N=C/c1ccc2cccc(OCc3ccccc3)c2n1)c1ccc(Cl)cc1,1,-3,-3.1*,3
Nc1c(N2CCOCC2)cc(Cl)c2nonc12,-7,1,0.43,-6
C/C(=N\O)c1ccccc1C(=O)O,-5,3,-3.3*,32
COC(=O)c1cc(C(=O)OCC(=O)Nc2ccccc2OC(F)F)cc([N+](=O)[O-])c1,-2,/,/,4
O=C(NCCc1ccccc1)c1cnn2c(C(F)F)cc(C3CC3)nc12,-8,0,-1.6,2
CN1CCN(c2ccc(S(=O)(=O)N3CCCCC3)cn2)CC1,4,-2,-3.9*,-18
Clc1cccc(CSc2nnc(-c3sccc3-n3cccc3)o2)c1,/,2,-3.2*,/
Cc1ccc(OCCN2CCN(c3ncnc4sc(C)c(C)c34)CC2)cc1,-8,1,-0.24,97*
c1ccc(-c2nc3ccccc3s2)nc1,1,6,-0.73,17
O=C(COC(=O)c1ccccc1NC(=O)c1ccco1)Nc1ccc2c(c1)OCO2,2,4,-3.8*,-4
CCN1C(=O)C(CC(=O)Nc2ccc(Br)cc2)N(CCCc2ccccc2)C1=S (stereo not drawn),/,-9,1.1,/
CCOc1ccc2nc(NC3=NC(C)(C)C=C(C)N3)nc(C)c2c1,0,1,-0.37,6
COc1ccc(OC(=O)c2cccc([N+](=O)[O-])c2)c(C(=O)/C=C/c2cccs2)c1,2,-1,-0.29,-20
CCc1cccc(CC)c1NC(=O)COC(=O)c1ccc(F)c(S(=O)(=O)N(CC)CC)c1,-3,/,/,14
c1ccc(OCCCCn2cnc3ccccc32)cc1,-9,3,0.88,63*
CN(C)c1ccc(/C=N/N2C(=S)SC(C)(C)C2N(O)C(=O)Nc2ccc([N+](=O)[O-])cc2)cc1 (stereo not drawn),-6,3,0.14,4
O=C1C2C(C(=O)N1/N=C/c1cc(Br)cc([N+](=O)[O-])c1O)C1C=CC2C12CC2 (stereo not drawn),-5,-4,-1.7,66*
SMILES,Mac1 fbg enh,FAK blocker,PTK2B oligo ant,CD11b adhes inh
c1ccc(N2CCN(Cc3ccnc4ccccc34)CC2)cc1,-8,3,0.91,76*
CCOC(=O)C(C(=O)NCc1ccc(F)cc1)c1ncc(C(F)(F)F)cc1Cl (stereo not drawn),1,1,-0.66,-22
Cc1ccc(NC(=O)c2cc([N+](=O)[O-])ccc2NCc2cccnc2)cc1Cl,-2,2,-3.7*,3
CNC(=O)CN1C(=O)c2cccc3cccc1c23,-2,1,-0.02,24
COc1ccc(Nc2ncc(C(=O)N3CCN(Cc4ccccc4)CC3)c3ccccc23)cc1,/,2,-3.5*,/
Cc1nnc(NC(=O)c2sc3ccccc3c2Cl)s1,-5,-4,0.19,70*
Cc1ccc(-n2nnnc2-c2cnc3ccc(Cl)cc3c2-c2ccccc2)cc1,/,6,-0.77,/
CC(C)OCCCn1c(=NC(=O)c2ccncc2)c(C#N)cc2c(=O)n3ccccc3nc21,-4,7,0.22,-6
CSc1n[nH]c(NCc2ccc(C)cc2)n1,/,2,0.66,/
CCCn1c(=O)n(C)c(=O)c2c(SCC(=O)NC34CC5CC(CC(C5)C3)C4)nc(CC(C)C)nc21,5,/,/,4
COC(=O)COc1ccc(S(=O)(=O)NCc2ccncc2)cc1,-4,-1,0.01,80*
CCCc1cc(C(=O)Cc2ccc(F)cc2)c(O)cc1O,-5,0,-2.3,95*
